Screens from PubChem.
An excerpt weighted towards active compounds, which were near 6.1% of everything screened.
Gal4-VP16 FLuc: Gal4-VP16 reporter inhibition counter-screen; actives 3.5% (n = 310,000); Potency, µM (top dose mostly 53.6 µM), for the others: at the highest dose activity, negative = inhibition, actives largely listed as inhibitors; AID 2546; Drosophila S2 Gal4-VP16 UAS-luciferase, luminescence, 20 h;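 note: Gal4-VP16 expression switched on by copper sulfate through the metallothionein promoter; % is set by controls: 0 for no effect and ±100 for the full control effect; nearly all actives have a fitted effect of over 50% in size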
HepG2 viability: kills HepG2 cells in TGF-b inhibitor counter-screen | HepG2 CAGA-GFP viability, ATP luminescence, 18 h | AID 588856 | actives 0.76% (n = 410,000) | Potency, µM (highest dose often 46.1 µM), for inactives: at the highest dose activity change, negative = cytotoxicity, usual class: cytotoxic
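CellTiter-Glo luminescence gave cytotoxicity after 18 hours at 37 degrees C. The cells were HepG2 CAGA-GFP in 1% FBS DMEM, stimulated with 500 pg/mL TGF-beta after compound addition. %Activity was normalised to no-cell wells (complete cell-killing) and DMSO (no toxicity), and curves were fitted and classified.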
ATXN2 expr inh: inhibitors of ATXN2 expression. HEK-293 ATXN2-luciferase reporter, luminescence, 24 h. actives 0.72% (n = 360,000). Potency, µM (series often up to 57 µM), for the others: at the highest dose activity change, negative = inhibition, actives largely listed as inhibitors. AID 1745845; note: % is set by controls: 0 for no effect and ±100 for the full control effect; nearly all actives have a fitted effect of over 55% in size
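ATXN2-luciferase reporter cells (luciferase flanked by upstream and downstream ATXN2 gene portions) were treated 24 h at 37 °C with compounds at up to 57 uM. SteadyGlo luminescence gave expression; GF-AFC fluorescence gave viability.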
S2 tox: viability counter-screen for ATXN expression inhibitors | S2 cells (HEK-293 line with an ATXN2-luciferase reporter) viability, CellTiter-Fluor protease fluorescence, 24 h | Potency, µM (doses to about 56.7 µM), most hits filed as cytotoxic | actives 0.49% (n = 400,000) | AID 651635; note: nearly all actives have a fitted effect of over 40% in size
RORgamma inh: inhibitors of mouse ROR gamma transcriptional activity | actives 5.4% (n = 310,000) | P51450 | Potency, µM (highest dose often 53.6 µM), without a hit: at the highest dose activity change, negative = inhibition, hits mostly inhibitors | Drosophila S2 Gal4-RORgamma UAS-luciferase reporter, 20 h; note: % is set by controls: 0 for no effect and ±100 for the full control effect; nearly all actives have a fitted effect of over 60% in size
Target sequence (P51450 whole entry, looked up, the tested form may be a part): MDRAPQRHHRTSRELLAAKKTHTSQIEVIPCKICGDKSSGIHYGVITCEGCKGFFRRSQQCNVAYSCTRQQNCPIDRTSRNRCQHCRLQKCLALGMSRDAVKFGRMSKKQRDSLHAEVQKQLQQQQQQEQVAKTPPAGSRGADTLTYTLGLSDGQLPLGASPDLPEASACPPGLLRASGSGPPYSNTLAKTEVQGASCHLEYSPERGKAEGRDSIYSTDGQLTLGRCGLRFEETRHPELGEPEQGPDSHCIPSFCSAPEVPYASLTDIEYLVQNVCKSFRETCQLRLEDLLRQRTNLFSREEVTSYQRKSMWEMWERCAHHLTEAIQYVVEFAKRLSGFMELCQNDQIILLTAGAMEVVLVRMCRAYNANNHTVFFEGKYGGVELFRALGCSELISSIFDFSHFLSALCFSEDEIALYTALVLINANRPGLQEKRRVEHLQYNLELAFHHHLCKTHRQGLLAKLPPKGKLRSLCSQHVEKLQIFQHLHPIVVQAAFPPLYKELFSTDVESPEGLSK
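Drosophila Schneider cells stably carrying a metallothionein-driven Gal4 DBD–ROR gamma fusion and a UAS-Photinus luciferase reporter were exposed to compound for 1 hr, then induced with copper sulfate (700 uM final) for 20 hr at ambient temperature before luminescence reading.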
TGFb SMAD3 inh: blocks TGF-b signaling | HepG2 CAGA-GFP TGF-b/SMAD3 reporter, GFP fluorescence, 18 h; TGF-beta stimulated, 500 pg/mL final | Potency, µM (doses to about 46.1 µM), inactives show top-dose activity, negative = inhibition, actives largely listed as inhibitors | actives 1.2% (n = 410,000) | AID 588855; note: % is set by controls: 0 for no effect and ±100 for the full control effect; nearly all actives have a fitted effect of over 65% in size
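TGF-beta reporter screen: HEPG2 CAGA-GFP, 1% FBS, 500 pg/mL TGF-beta final, 18 h; per-cell GFP summed per well; curves fitted and categorized by class.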
Numbers without * were called inactive; i = inactive; ? = inconclusive; . = no result given; ! = not confirmed by another sample; [ ] = remark or other dose. Calls come from the whole dose curve; as a rule, active = well fitted curve in the direction sought with a large enough effect; inconclusive = small, poorly fitted or top-dose-only effect, or another doubt; inactive = no such curve, though single readings can be large; an effect the other way counts as inactive or inconclusive. Potency is the fitted concentration of half-maximal effect.

SMILES	Gal4-VP16 FLuc	HepG2 viability	ATXN2 expr inh	S2 tox	RORgamma inh	TGFb SMAD3 inh
O=S(=O)(Nc1ccc(O)c(Sc2nc3ccccc3s2)c1)c1cccc2ccccc12	7.94µM*	-23.5%	3.0%	?	?	?
COc1ccc(-c2n(Cc3ccccc3)c3ccccc3[n+]2Cc2ccccc2)cc1	5.01µM*	-45.2%	?	i	5.62µM*	7.94µM*
FC(F)(F)c1cccc(Nc2cc(-c3ccccc3)nc3ncnn23)c1	-11.4%	-2.4%	.	i	2µM*	-2.6%
CCCC(=O)OCc1cnc(C)c2oc(=O)c(C(=O)Nc3ccccc3)cc12	.	-5.7%	6.0%	i	.	2.4%
O=C(N/N=C\c1cn[nH]c1-c1ccc(Cl)cc1)c1cccs1	?	-86.7%	.	i	?	10µM*
CC(C)[C@@H](OCc1ccccc1)[C@H](C)/C=N\O[C@@H](C)c1cn([C@H](CO)Cc2ccccc2)nn1	1.1%[10 µM]	.	.	.	-8.7%[10 µM]	.
O=C(CCl)N(c1ccccc1)c1c[nH]c2ccccc12	?	-99.8%	?	25.1µM*	14.1µM*	8.91µM*
Oc1ccc(NCc2ccccc2OCc2ccc(Cl)cc2)cc1	.	12.6µM*	.	.	.	5.62µM*
COc1ccc(-n2c(-c3cnccn3)n[nH]c2=S)cc1	-10.2%	-11.9%	-8.7%	i	?	-14.6%
Cc1ccsc1-c1nc(-c2ccccc2)c(-c2ccccc2)[nH]1	?	-17.9%	0.3%	?	3.98µM*	-9.1%
CCC1(C2CCN(Cc3ccc(C)s3)CC2)NC(=O)N(CC2COc3ccccc3O2)C1=O (centres undefined)	.	.	.	i	.	.
N#Cc1c2n(c3c(=O)[nH]cnc13)CCCC2	-1.5%	1.0%	-9.0%	i	-3.9%	-3.5%
COCCN(C(=S)Nc1cccc(OC)c1)C(C)c1cccs1 (centres undefined)	?	3.4%	-14.8%	i	?	0.0%
Cc1ccc(Cl)cc1NC(=S)N1CCCCCC1	?	-10.9%	-1.2%	i	10µM*	-1.5%
Cc1ccccc1-c1nc(-c2ccccn2)no1	7.94µM*	-79.5%	?	i	7.08µM*	-0.2%
COc1cccc(Nc2nc3cc(C)ccc3nc2NS(=O)(=O)c2ccc(Cl)cc2)c1	.	-35.6%	-2.4%	?	.	7.94µM*
C=CCC[C@@H](Cc1ccc(F)cc1)C(=O)OC[C@@H](Cc1c[nH]c2ccccc12)NC(=O)[C@@H](CC=C)CC(=O)NCCO	.	-71.5%	?	31.6µM*	.	?
Cc1cccc(C(=O)CC(=O)c2cc(Cl)ccc2O)c1	?	-91.6%	?	i	?	?
CN(C)c1ccc(C(=C2C=CC(=[N+](C)C)C=C2)c2ccc(N(C)C)cc2)cc1	1.58µM*!	-92.7%	7.69µM*	17.8µM*	1.12µM*	?
O=C(/C=C\c1ccc2c(c1)OCO2)NC1CC(=O)N(c2ccc(F)cc2)C1 (centres undefined)	.	-23.2%	.	.	.	?
COc1cc(CNn2cn[nH]c2=S)cc(Cl)c1OCc1ccccc1	?	-18.8%	-1.9%	i	3.55µM*	?
COc1ccc(NC(=O)CCn2cccn2)cc1OC	.	-1.8%	7.7%	i	.	-1.0%
CN(C)c1ccc(-n2cccc2/C=C/[N+](=O)[O-])cc1	-6.4%[10 µM]	-3.2%	?	29.9µM*	11.2µM*	11.5%
O=C1c2[nH]nc(-c3ccccc3)c2C(c2ccccc2)N1c1cccc(C(F)(F)F)c1 (centres undefined)	.	17.8µM*	?	?	.	?
Cc1cc(NC(=O)N(C)CCc2c(C)nn(C)c2C)ccc1Br	.	-2.8%	8.7%	i	.	-4.0%
SMILES	Gal4-VP16 FLuc	HepG2 viability	ATXN2 expr inh	S2 tox	RORgamma inh	TGFb SMAD3 inh
CCS(=O)(=O)NCCc1sc2nc(-c3ccc(OC)cc3)nn2c1C	.	-65.1%	.	.	.	?
O=C(Nc1c(O)c2ccccc2oc1=O)c1ccccc1Cl	.	0.8%	13.7%	i	.	-1.7%
CCc1ccc(-n2nc(CO)c(C(=O)NC(C)c3ccc(Cl)cc3)n2)cc1 (centres undefined)	.	-4.3%	.	.	.	?
CCC1CCCCN1c1cc(C)nc2cc(-c3cccc(C)c3)nn12 (centres undefined)	-27.1%	-13.6%	-27.9%	i	10µM*	?
CCC(=O)N1c2ccccc2CC1C(=O)NCCc1ccc(OC)cc1OC (centres undefined)	.	-0.2%	-2.6%	i	.	0.5%
Cn1ncc(Cl)c1C(=O)NC(=S)Nc1sc2c(c1C#N)CCCCC2	?	-43.0%	23.4%	i	11.2µM*	-0.7%
CCOc1ccc(NS(=O)(=O)c2ccc(C(=O)N3CCN(C(C)=O)CC3)cc2)cc1	20µM*	6.4%	10.6%	i	?	0.0%
O=C(Nc1ccc(Cl)cc1)C1Cc2c(-c3ccccc3)ccnc2O1 (centres undefined)	.	-20.0%	-23.3%	i	.	-0.8%
COc1ccc(/C=C/N(CCc2ccc(OC)c(OC)c2)C(C)=O)cc1	-2.3%[10 µM]	.	.	.	5.3%[10 µM]	.
C=CCn1c(-c2csc3c2CCC(C)C3)n[nH]c1=S (centres undefined)	2.51µM*	-14.6%	-2.4%	i	1.41µM*	?
CCN1C(=O)NC(c2ccccc2)C1=O (centres undefined)	.	-1.0%	1.7%	i	.	9.6%
O=c1[nH]c(-c2ccccn2)nc2ccccc12	7.08µM*	-41.5%	?	?	3.98µM*	?
C/C(CCN1CCCc2nc(C)c(C)cc21)=N\O[C@@H](C)CN1CCCc2nc(C)c(C)cc21	4.1%[10 µM]	.	.	.	2.7%[10 µM]	.
CCC(=O)Nc1cccc(-c2ccc(N3CCN(C)CC3)nn2)c1	?	-1.1%	.	i	14.1µM*	-0.6%
CN(CCCNC(=O)c1cc2c(=O)n(C)c3ccccc3c2s1)Cc1ccccc1	.	-25.2%	-19.2%	?	.	-4.7%
Clc1ccccc1CNc1nc2ccccc2c2nc(-c3cccnc3)nn12	.	-0.4%	4.2%	i	.	1.0%
COc1ccc(C2C3=C(N=C4SCC(=O)N42)c2ccccc2CC3)cc1OC (centres undefined)	13.7%	0.1%	-19.7%	i	-4.2%	-6.6%
CC(=O)N1c2ccc(S(=O)(=O)NCC3CCC(C(=O)Nc4ccc(C)cc4)CC3)cc2CC1C (centres undefined)	.	-14.6%	.	.	.	-5.1%
CCCOc1ccc(CN(CCC#N)C(=S)NC(=O)c2ccccc2)cc1	0.562µM*	-18.0%	?	.	0.316µM*	0.0%
Oc1ccccc1Nc1nc(-c2ccccc2O)nc2ccccc12	-6.9%	-7.7%	-1.8%	i	0.1%	0.0%
